# TRHR agonist: qHTS for Small Molecule Agonists and Allosteric Enhancers of Human TRH Receptor: Primary Screen for Agonists; Thyrotropin-releasing hormone receptor (Homo sapiens), P34981; activation, % at 2 µM; 360,000 compounds, 0.18% hits; TRHR cells, calcium flux fluo-8, FDSS agonist mode; AID 493084, 2011
# Target sequence (P34981 whole entry, looked up): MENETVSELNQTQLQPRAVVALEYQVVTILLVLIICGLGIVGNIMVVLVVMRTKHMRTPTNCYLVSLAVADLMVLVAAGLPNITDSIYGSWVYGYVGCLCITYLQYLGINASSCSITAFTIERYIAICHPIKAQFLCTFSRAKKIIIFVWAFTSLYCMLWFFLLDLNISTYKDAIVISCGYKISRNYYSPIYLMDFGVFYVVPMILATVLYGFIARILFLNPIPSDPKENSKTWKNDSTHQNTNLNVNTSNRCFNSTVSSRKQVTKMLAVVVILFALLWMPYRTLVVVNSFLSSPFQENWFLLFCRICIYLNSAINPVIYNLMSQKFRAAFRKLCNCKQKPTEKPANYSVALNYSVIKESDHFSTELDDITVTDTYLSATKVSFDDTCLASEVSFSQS
#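 Steps: seed TRHR cells overnight; add fluo-8 no-wash Ca dye, RT 30 min–1.5 h; record 10 s baseline; pin-transfer compounds; monitor fluorescence 1 cycle/s for the agonist window. Calcium increases flag candidate agonists.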
# D1 antag: Antagonist of Human D 1 Dopamine Receptor: qHTS; D(1A) dopamine receptor (Homo sapiens), P21728; HEK293 TREx D1 cells, calcium flux, dopamine EC80; hits give low values; activity change, negative = inhibition, % at 10 µM; 360,000 compounds, 3.2% hits; AID 504652, 2011; in the data active means activity change below about -30%
#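 Antagonism measured as reduced calcium response to an EC80 dopamine addition following 180 s compound pre-read; cells were inducible HEK293 Trex D1 plated overnight at 30 C, read kinetically at 1 cycle/sec.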
# D1 potentiator: Potentiators of Human D1 Dopamine Receptor: qHTS | HEK293 TREx D1 cells, calcium flux, dopamine EC20 potentiation | AID 504651, 2011 | potentiation, % at 10 µM | D(1A) dopamine receptor (Homo sapiens), P21728 | 360,000 compounds, 0.036% hits; in the data active means potentiation above about 30%
# TRHR enhancer: qHTS for Small Molecule Agonists and Allosteric Enhancers of Human TRH Receptor: Primary Screen for Enhancers | 360,000 compounds, 0.66% hits | enhancement, % at 2 µM | TRHR cells, fluo-8 calcium fluorescence, EC20 TRH enhancement | Thyrotropin-releasing hormone receptor (Homo sapiens), P34981; in the data active means enhancement above about 30%
#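 Enhancer read-out: after compound pinning and an initial kinetic agonist-mode read, an EC20 of TRH (10 nM final) was injected and fluo-8 calcium signal (Ex 480/Em 530) followed at 1 s/cycle for 100 cycles in TRHR-expressing cells.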
# D1 agonist: Allosteric Agonists of the Human D1 Dopamine Receptor: qHTS; D(1A) dopamine receptor (Homo sapiens), P21728; HEK293 T-REx D1 cells, calcium flux, agonist mode; activation, % at 2 µM; 360,000 compounds, 1% hits
#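 Tetracycline-induced HEK293 TREx D1 cells, force-coupled to calcium signalling, were dye-loaded with a no-wash calcium kit. Compound was pin-added after a 10 s baseline. Fluorescence was read kinetically at 1 cycle/s for 180 s, with calcium rises flagged as agonism.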
# Hits are given with their value; - = inactive; . = not tested or not shown; ! = not active in a repeat. Sampled rows, rich in hits. Any-hit rate of the full collection: about 4.6%. Unless noted, no stated cut-off is given here; in the data, active means activation above about 30%; inactive means the rest.
SMILES,TRHR agonist,D1 antag,D1 potentiator,TRHR enhancer,D1 agonist
CSc1nc2ccc(S(=O)(=O)Nc3c(C)n(C)n(-c4ccccc4)c3=O)cc2s1,-,-91,-,-,-
COCCN=C1N[C@@H](c2cccc(C(F)(F)F)c2)C(C(=O)OC)=C(C)N1Cc1ccccc1,-,-,-,-,32
COc1ccc(Cl)cc1NC(=O)c1cc2c(=O)n3ccccc3nc2s1,-,-,-,-,-
O=C(CSc1nc(=O)n(Cc2ccco2)c2c1CCC2)NCc1ccccc1,-,.,-,-,-
c1ccc(OCCCCN2CCCCC2)cc1,-,-,-,-,-
CC(C)(C)C(=O)NC1CC2CCCC(C1)N2C(=O)Nc1ccccc1Cl (centres undefined),-,-,-,-,-
O=C(CSc1nccn1Cc1ccc(F)cc1)Nc1nc2ccccc2s1,-,-,-,-,-
CCOc1ccc(N(CC(=O)Nc2ccc3c(c2)OCO3)S(=O)(=O)c2ccccc2)cc1,-,-46,-,-,-
COc1ccc(-c2cc(C(=O)Oc3ccc(C)c(C)c3)c3ccccc3n2)cc1,-,-,-,-,-
Cc1cc(Nc2ccccc2)nc(-c2ccccc2O)n1,-,-45,-,-,-
COc1ccc(C)cc1NC(=O)CSc1nc(=O)n(Cc2ccncc2)c2c1CCC2,-,.,-,-,-
CCOC(=O)c1sc2ncn(CC(=O)Nc3ccc(C)cc3C)c(=O)c2c1C,-,-,-,-,-
O=C(OCCN=C1NS(=O)(=O)c2ccccc21)c1ccccc1,-,-,-,-,-
CCCCC(=O)Nc1ccc(C(=O)NCCc2ccccc2)cc1,-,-,-,-,-
CCCOC(=O)c1ccc(NC(=O)C2CC(=O)N(c3ccc(C)cc3)C2)cc1 (centres undefined),-,-,-,-,-
COc1cccc(OC)c1C(=O)Nc1cc2c(cc1N1CCOCC1)n(C)c(=O)n2C,-,-,-,-,-
Cc1cccc(-n2c(-c3ccccc3)cn3c4c(=O)[nH]c(=O)n(C)c4nc23)c1,-,-,-,-,-
CC(C)N(Cc1nc2ccccc2[nH]1)C(C)C,-,-34,-,-,-
COc1ccccc1-n1c(SCC(=O)N(C)C2CCS(=O)(=O)C2)nc2ccccc2c1=O (centres undefined),-,-,-,-,-
CCn1cc(CN2CCc3c([nH]c4ccccc34)C2c2cccc(OC)c2)c(C)n1 (centres undefined),-,-35,-,-,-
COC(=O)c1c(-c2ccc(Cl)cc2)noc1N1CCN(c2ccccc2OC)CC1,-,-31,-,-,-
Cc1cc(C)n(CCCNC(=O)c2ccco2)n1,-,-31,-,-,-
CCOC(=O)c1c(-c2cccs2)csc1NC(=O)C(C)(C)C,-,-,-,-,33.7
COC(=O)c1ccc(N2CCN(C(=O)c3ccccc3)CC2)c(NC(C)=O)c1,-,-31,-,-,-
N#CC1=C(N)Oc2n[nH]c(-c3ccccn3)c2C1c1c(F)cccc1Cl (centres undefined),-,-31.2,-,-,-
SMILES,TRHR agonist,D1 antag,D1 potentiator,TRHR enhancer,D1 agonist
O=C(Nc1ccccc1C(F)(F)F)N1CCOc2ccc(Cl)cc21,-,-35.1,-,-,-
COCCNC(=O)c1ccc(-c2nc(CN3CCc4ccccc43)c(C)o2)cc1,-,-,-,-,-
Cc1ccc(/C=C2\SC(N3CCCC3)=NC2=O)cc1,-,-,-,-,-
COC(=O)c1ccc2c(=O)n(CCCCCC(=O)N3CCN(c4ccc(OC)cc4)CC3)c(=O)[nH]c2c1,-,-,-,-,-
COc1ccc(C[C@H]2CN3C(=NC[C@@H]3Cc3ccc(O)cc3)N2C[C@H](C)NC(=O)c2ccc(C)c(Br)c2)cc1,-,-42,-,-,-
CCOc1ccc(OCC)c(NC(=O)c2cc(S(=O)(=O)N3CCc4ccccc43)cn2C)c1,-,-,-,-,-
Cc1cc(C)cc(NC(=O)C(NCCN2CCOCC2)c2ccccc2)c1 (centres undefined),-,-53.6,-,-,-
COCCN(C(=S)Nc1ccccc1C)C(C)c1cccnc1 (centres undefined),-,-,-,-,-
CCN(CC)CCNC(=O)Cn1c(=O)c2cccn2c2ccc(F)cc21,-,-,-,-,-
CC1=C(C(=O)Nc2ccc(C)cc2C)C(c2ccc(C(=O)O)cc2)n2nc(SCc3ccccc3)nc2N1 (centres undefined),-,-59,-,-,-
Cc1oc2ncnc(N3CCCCC3)c2c1C(=O)Nc1cccc(Cl)c1C,-,-,-,-,-
CCOC(=O)c1ccc(NC(=O)c2n[nH]c(=O)c3ccccc23)cc1,-,-,-,-,-
CCS(=O)(=O)c1nc(S(=O)(=O)c2ccc(C)cc2)c(N2CCC(C)CC2)s1,-,-36,-,-,-
Cc1ccc(OCc2cc(C(=O)NCc3ccc(OC(F)(F)F)cc3)no2)cn1,-,-,-,-,52
CCOc1ccc(CCNC(=O)COC(=O)c2ccc(S(=O)(=O)N3CCCC3)cc2)cc1OCC,-,-38,-,-,-
Cc1sc2ncn(CC(=O)NCCCOC(C)C)c(=O)c2c1S(=O)(=O)N1CCN(c2ncccn2)CC1,-,-64,-,-,-
COc1ccccc1OCCn1c(-c2ccc(Br)cc2)nc2ccccc2c1=O,-,-,-,-,-
Cc1ccccc1NS(=O)(=O)c1ccc2[nH]c(=O)[nH]c2c1,-,-,-,30.4,-
O=C(Nc1nc(-c2ccc(F)cc2)cs1)C1CCN(C(=O)c2ccc(F)cc2)CC1,-,-40,-,-,-
O=C(Nc1cccc(F)c1)c1sc(Cl)nc1-c1ccccc1,-,-36,-,-,-
FC(F)(F)c1cc(CO[C@@H]2CCCN[C@@H]2c2ccccc2)cc(C(F)(F)F)c1,-,-,-,-,47
CCCNC(=O)CCc1c(C)nc2nc(CNC(=O)c3ccccc3)nn2c1C,-,-,-,-,-
O=C(CCNS(=O)(=O)c1cccs1)Nc1nccs1,-,-31.9,-,-,-
CCOC(=O)c1cc(CC)sc1/N=C/C1C(=O)CC(C)(C)CC1=O,-,-48.7,-,-,-
CCOc1cc(/C=C2\N=C(SC(C)C(N)=O)N(c3ccc(OC(F)F)cc3)C2=O)ccc1O (centres undefined),32,-,-,-,47
COc1ccc(NC(=O)CC2C(=O)N(c3ccc(F)cc3)C(=O)N2CCc2sccc2C)cc1 (centres undefined),-,-,-,-,-
Cc1c(NC(=O)CSc2nnnn2-c2ccc(O)cc2)c(=O)n(-c2ccccc2)n1C,-,-47,-,-,-
COC(=O)c1ccccc1N1C(=O)[C@@H]2C(c3ccc(Br)cc3)=NO[C@@H]2C1=O,-,-48,-,-,-
O=C(Cn1cnc2c(nnn2-c2ccccc2)c1=O)NCc1ccc(F)cc1,-,-60,-,-,-

# Assay outcomes as filed in PubChem.
